Where “and” joins values, the source holds several entries; their conditions need not be identical. Identical values can stand only once. Inconclusive results are not listed. Some structures have more than one record in an assay (separate samples or runs), and their calls can disagree. Calls of active or inactive are those of the source. The call rests on the fitted dose curve; in most records, active means well fitted curve in the direction sought with a large enough effect; inconclusive means small, poorly fitted or top-dose-only effect, or another doubt; inactive means no such curve, though single readings can be large; an effect the other way counts as inactive or inconclusive.
Tests used:
[1] = biological target: Cytochrome P450 2C9 (Homo sapiens) (UniProt P11712); assay: qHTS Assay for Inhibitors and Substrates of Cytochrome P450 2C9 (AID 883); further: nearly all actives have a fitted effect of over 60% in size; further: potency means the concentration at half of the fitted maximal effect; on activity change, negative = inhibition: on the % scale 0 is the no-effect control and ±100 the full control effect
Cytochrome P450 2C9 (Homo sapiens), sequence (P11712 whole entry, looked up): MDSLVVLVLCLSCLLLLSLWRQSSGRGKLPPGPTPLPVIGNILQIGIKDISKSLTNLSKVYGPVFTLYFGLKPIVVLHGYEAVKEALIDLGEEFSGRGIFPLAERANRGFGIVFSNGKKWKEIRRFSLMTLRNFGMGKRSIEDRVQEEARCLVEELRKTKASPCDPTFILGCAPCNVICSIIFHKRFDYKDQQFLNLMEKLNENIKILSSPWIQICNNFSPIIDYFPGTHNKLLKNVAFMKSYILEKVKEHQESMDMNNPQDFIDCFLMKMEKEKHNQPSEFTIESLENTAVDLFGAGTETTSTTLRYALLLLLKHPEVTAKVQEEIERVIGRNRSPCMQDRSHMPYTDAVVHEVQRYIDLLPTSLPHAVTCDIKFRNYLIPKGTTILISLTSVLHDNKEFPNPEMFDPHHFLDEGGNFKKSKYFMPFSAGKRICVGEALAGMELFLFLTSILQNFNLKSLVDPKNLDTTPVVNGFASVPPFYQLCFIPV
How it was run: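 Luminescent read-out of deoxyluciferin hydroxylation, normalized to 57uM sulphaphenazole (AC100). Reaction: 10nM enzyme, 100uM Luciferin-H (equal to KM), 25mM KPO4, 10 min compound preincubation, then 60 min with NADPH regeneration, both at 37C.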

[2] = biological target: Cytochrome P450 3A4 (Homo sapiens) (UniProt P08684); assay: qHTS Assay for Inhibitors and Substrates of Cytochrome P450 3A4 (AID 884); further: nearly all actives have a fitted effect of over 50% in size; further: potency means the concentration at half of the fitted maximal effect; on activity change, negative = inhibition: series mostly up to about 57 µM; on the % scale 0 is the no-effect control and ±100 the full control effect
Cytochrome P450 3A4 (Homo sapiens), sequence (P08684 whole entry, looked up): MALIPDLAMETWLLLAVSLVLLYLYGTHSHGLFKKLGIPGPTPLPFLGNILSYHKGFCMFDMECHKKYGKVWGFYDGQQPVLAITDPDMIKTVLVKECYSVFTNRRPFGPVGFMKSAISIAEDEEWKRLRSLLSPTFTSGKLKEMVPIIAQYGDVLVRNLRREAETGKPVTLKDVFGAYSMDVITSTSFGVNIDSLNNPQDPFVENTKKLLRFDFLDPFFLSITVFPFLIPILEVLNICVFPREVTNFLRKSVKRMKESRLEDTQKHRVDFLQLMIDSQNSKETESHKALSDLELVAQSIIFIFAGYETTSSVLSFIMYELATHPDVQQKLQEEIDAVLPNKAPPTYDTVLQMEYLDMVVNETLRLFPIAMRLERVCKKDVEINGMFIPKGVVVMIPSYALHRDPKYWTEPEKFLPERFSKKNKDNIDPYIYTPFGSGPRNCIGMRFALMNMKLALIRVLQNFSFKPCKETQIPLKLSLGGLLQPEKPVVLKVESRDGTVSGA
How it was run: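 20 nM human CYP3A4 with 25 uM Luciferin-PPXE (at KM) in 200 mM KPO4, preincubated 10 min with compound; NADPH regeneration started a 60 min RT reaction. Luciferin detected by luminescence, normalized to 57 uM ketoconazole as full inhibition.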

[3] = biological target: Cytochrome P450 3A4 (Homo sapiens) (UniProt P08684); assay: qHTS Assay for Activators of Cytochrome P450 3A4 (AID 885); further: nearly all actives have a fitted effect of over 65% in size
How it was run: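 Human CYP3A4 (20 nM) with Luciferin-PPXE at 25 uM (its KM) in 200 mM KPO4; 10 min compound preincubation, then NADPH regeneration and 60 min reaction at RT. Luciferin read by luminescence; normalized to 57 uM ketoconazole full inhibition.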

[4] = biological target: Cytochrome P450 2C19 (Homo sapiens) (UniProt P33261); assay: qHTS Assay for Inhibitors and Substrates of Cytochrome P450 2C19 (AID 899); further: nearly all actives have a fitted effect of over 60% in size; further: potency means the concentration at half of the fitted maximal effect
Cytochrome P450 2C19 (Homo sapiens), sequence (P33261 whole entry, looked up): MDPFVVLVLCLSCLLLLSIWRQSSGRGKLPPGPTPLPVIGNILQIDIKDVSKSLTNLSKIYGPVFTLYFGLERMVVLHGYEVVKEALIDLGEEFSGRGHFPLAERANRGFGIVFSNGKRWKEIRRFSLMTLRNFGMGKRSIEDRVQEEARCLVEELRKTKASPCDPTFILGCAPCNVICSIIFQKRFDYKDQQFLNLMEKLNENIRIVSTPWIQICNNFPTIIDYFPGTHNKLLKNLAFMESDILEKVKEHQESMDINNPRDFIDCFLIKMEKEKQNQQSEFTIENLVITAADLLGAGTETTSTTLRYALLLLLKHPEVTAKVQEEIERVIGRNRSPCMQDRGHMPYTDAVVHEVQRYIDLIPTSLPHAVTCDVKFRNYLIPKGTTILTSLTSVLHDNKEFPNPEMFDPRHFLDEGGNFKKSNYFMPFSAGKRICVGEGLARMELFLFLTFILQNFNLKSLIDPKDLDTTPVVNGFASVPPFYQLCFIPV
How it was run: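 Luminescence readout of luciferin formed from 10uM Luciferin-H EGE (KM level) by 5 nM CYP2C19 in 50mM KPO4. 60 min NADPH-driven reaction at 37C after 10 min compound preincubation; data scaled to 57uM ketoconazole inhibition.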

[5] = biological target: Cytochrome P450 2D6 (Homo sapiens) (UniProt P10635); assay: qHTS Assay for Inhibitors and Substrates of Cytochrome P450 2D6 (AID 891);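 further: luciferin methyl ether substrate demethylated by CYP2D6 with NADPH regeneration; on the % scale 0 is the no-effect control and ±100 the full control effect; nearly all actives have a fitted effect of over 60% in size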
Cytochrome P450 2D6 (Homo sapiens), sequence (P10635 whole entry, looked up): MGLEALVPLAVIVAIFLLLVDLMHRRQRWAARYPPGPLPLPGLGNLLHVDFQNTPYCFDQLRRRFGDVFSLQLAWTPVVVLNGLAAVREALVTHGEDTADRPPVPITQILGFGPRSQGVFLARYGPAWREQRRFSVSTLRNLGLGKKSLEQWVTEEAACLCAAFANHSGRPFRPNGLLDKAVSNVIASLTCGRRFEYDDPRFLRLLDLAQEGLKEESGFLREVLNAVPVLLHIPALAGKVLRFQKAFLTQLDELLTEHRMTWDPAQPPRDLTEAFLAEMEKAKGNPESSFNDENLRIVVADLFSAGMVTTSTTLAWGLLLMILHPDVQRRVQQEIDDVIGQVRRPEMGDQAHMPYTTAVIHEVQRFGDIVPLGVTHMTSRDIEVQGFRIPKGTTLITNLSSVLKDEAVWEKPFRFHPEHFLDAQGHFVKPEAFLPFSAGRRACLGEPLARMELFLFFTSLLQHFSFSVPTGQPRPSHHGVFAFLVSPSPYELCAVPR
How it was run: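 Human CYP2D6 (5 nM) with 30 uM Luciferin-ME EGE (at Km) in 100 mM KPO4, compound preincubated 10 min, then NADPH regeneration system for 60 min at room temperature. Luciferin read by luminescence; normalized to 1.43 uM quinidine.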

## CC12C=C(/C=C/C=C/c3ccccc3)C(C)(C1)C(/C=C/c1ccccc1)CC2=O (stereo not drawn)
[1]
  Potency: 3.16 µM (active)
[2]
  Potency: 3.98 µM (active)
[3]
  activity change, positive = activation: -62.5% [at 11.4 µM] (inactive)
[4]
  Potency: 1.58 µM (active)

## CC1CN2C(CCC(C)C2c2ccc(Br)cc2)C(=O)O1 (stereo not drawn)
[1]
  Potency: inactive
[2]
  activity change, negative = inhibition: -15.8% [at 11.4 µM] (inactive) and -28.1% [at 11.4 µM] (inactive)
[3]
  activity change, positive = activation: -51.1% [at 11.4 µM] (inactive)
[5]
  Potency: inactive
[4]
  Potency: inactive and 501 nM (active)

## C=CCC1C=CC(Oc2ccc(OC)cc2)C(CO)O1 (stereo not drawn)
[1]
  Potency: inactive
[2]
  Potency: 3.98 µM (active)
[3]
  activity change, positive = activation: -64.8% [at 11.4 µM] (inactive)
[5]
  Potency: inactive
[4]
  Potency: inactive

## CC(C)(C)c1ccc(OC2C=CC(C#Cc3ccccc3)OC2CO)cc1 (stereo not drawn)
[1]
  Potency: inactive
[2]
  Potency: 3.16 µM (active)
[3]
  activity change, positive = activation: -73.2% [at 11.4 µM] (inactive)
[5]
  Potency: inactive
[4]
  Potency: inactive

## C=CCc1cccc(C2C(C)CCC3C(=O)N4C(Cc5c([nH]c6ccccc56)C4c4cc(OC)c(OC)c(OC)c4)C(=O)N32)c1 (stereo not drawn)
[1]
  Potency: inactive
[2]
  Potency: 3.98 µM (active)
[3]
  activity change, positive = activation: -74.3% [at 11.4 µM] (inactive)
[4]
  Potency: inactive

## COc1ccc(OC2C=CC(C#Cc3ccc(F)cc3F)OC2CO)cc1 (stereo not drawn)
[1]
  Potency: inactive
[2]
  Potency: 3.98 µM (active) and 3.16 µM (active)
[3]
  activity change, positive = activation: -84.9% [at 11.4 µM] (inactive) and -82.9% [at 11.4 µM] (inactive)
[5]
  Potency: inactive
[4]
  Potency: 0.398 µM (active)

## CCCCC#CC1C=CC(Oc2ccc(OC)cc2)C(CO)O1 (stereo not drawn)
[1]
  Potency: inactive
[2]
  Potency: 3.16 µM (active)
[3]
  activity change, positive = activation: -94.2% [at 11.4 µM] (inactive)
[5]
  Potency: inactive
[4]
  Potency: 2 µM (active)

Reference: PubChem BioAssay (NCATS)
